Source: PubChem BioAssay (EPA / NIEHS)
Records with an inconclusive call do not appear. Activity calls are given as the source filed them. How the source made its calls, unless noted: active means hit-call score of the fitted dose curve at least 0.9, where 1 is the maximum; inactive means score below 0.9.

What was measured:
[1] = read-out: solute carrier (SLC22A1), SLC22A1 (gene 6580); experiment: LTEA_HepaRG_SLC22A1: Life Technologies and Expression Analysis (LTEA) Assay for solute carrier (SLC22A1) using HepaRG (AID 2283524); settings: mRNA level, 48 h; actives raise or lower the signal
In short: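 Differentiated human HepaRG cells in serum-free induction medium, exposed 48 h in duplicate to 8-point half-log series from 100 µM top in 0.5% DMSO. SLC22A1 mRNA by TaqMan qRT-PCR normalized to ACTB, GAPDH, POLR2A; bidirectional fit versus DMSO.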

[2] = read-out: Pyruvate Dehydrogenase Kinase 4 (PDK4), PDK4 (gene 5166); experiment: LTEA_HepaRG_PDK4: Life Technologies and Expression Analysis (LTEA) Assay for Pyruvate Dehydrogenase Kinase 4 (PDK4) using HepaRG (AID 2283525); settings: mRNA level, 48 h; actives raise or lower the signal
In short: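 HepaRG cells plated 48 h, then switched to serum-free induction medium and exposed in duplicate for 48 h to 8 half-log concentrations from 100 uM in 0.5% DMSO. PDK4 mRNA measured by qRT-PCR, normalized to ACTB, GAPDH and POLR2A; bidirectional fit versus DMSO.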

[3] = read-out: NAD(P)H dehydrogenase [quinone] 1 (NQO1), NQO1 (gene 1728); experiment: LTEA_HepaRG_NQO1: Life Technologies and Expression Analysis (LTEA) Assay for NAD(P)H dehydrogenase [quinone] 1 (NQO1) using HepaRG (AID 2283526); settings: mRNA level, 48 h; actives raise or lower the signal
In short: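 Human HepaRG hepatic cells received chemicals for 48 h in serum-free induction medium with 0.5% DMSO, up to 100 uM. Expression was assessed by TaqMan qRT-PCR against housekeeping controls and fitted bidirectionally against DMSO.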

[4] = read-out: Nuclear factor erythroid 2-related factor 2 (Homo sapiens) (UniProt Q16236); experiment: LTEA_HepaRG_NFE2L2: Life Technologies and Expression Analysis (LTEA) Assay for Nuclear factor erythroid 2-related factor 2 (NFE2L2) Transcription Factor using HepaRG (AID 2283527); settings: mRNA level, 48 h; actives raise or lower the signal
In short: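 Differentiated human HepaRG cells, serum-free induction medium, exposed 48 h in duplicate to eight half-log concentrations up to 100 uM in 0.5% DMSO. NFE2L2 mRNA by Fluidigm TaqMan qRT-PCR, normalised to ACTB, GAPDH, POLR2A; bidirectional change versus DMSO.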

[5] = read-out: succinate dehydrogenase complex iron sulfur subunit B (SDHB), SDHB (gene 6390); experiment: LTEA_HepaRG_SDHB: Life Technologies and Expression Analysis (LTEA) Assay for succinate dehydrogenase complex iron sulfur subunit B (SDHB) using HepaRG (AID 2283528); settings: mRNA level, 48 h; actives raise or lower the signal
In short: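 HepaRG, 48 h exposure, 8-pt half-log series from 100 uM in 0.5% DMSO, duplicates. Readout: SDHB mRNA by Fluidigm qRT-PCR vs housekeeping genes; bidirectional fit relative to DMSO.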

[6] = read-out: Signal transducer and activator of transcription 3 (Homo sapiens) (UniProt P40763); experiment: LTEA_HepaRG_STAT3: Life Technologies and Expression Analysis (LTEA) Assay for Signal transducer and activator of transcription (STAT3) using HepaRG (AID 2283529); settings: mRNA level, 48 h; actives raise or lower the signal
In short: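 Differentiated HepaRG cells, serum-free induction medium, dosed 48 h in duplicate, 8 half-log concentrations from 100 uM in 0.5% DMSO. STAT3 mRNA by qRT-PCR, normalised to ACTB, GAPDH, POLR2A; bidirectional fit versus DMSO.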

[7] = read-out: solute carrier (SLCO1B1), SLCO1B1 (gene 10599); experiment: LTEA_HepaRG_SLCO1B1: Life Technologies and Expression Analysis (LTEA) Assay for solute carrier (SLCO1B1) using HepaRG (AID 2283530); settings: mRNA level, 48 h; actives raise or lower the signal
In short: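 HepaRG, serum-free induction medium, 48 h dosing, 8-pt half-log from 100 uM, 0.5% DMSO vehicle, duplicates. Readout: SLCO1B1 mRNA, qRT-PCR, ACTB/GAPDH/POLR2A normalization; up or down fit vs DMSO.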

[8] = read-out: sulfotransferase 2A1 (SULT2A1), SULT2A1 (gene 6822); experiment: LTEA_HepaRG_SULT2A1: Life Technologies and Expression Analysis (LTEA) Assay for sulfotransferase 2A1 (SULT2A1) using HepaRG (AID 2283531); settings: mRNA level, 48 h; actives raise or lower the signal
In short: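 Transcript levels of SULT2A1, quantified by qRT-PCR and normalized to three housekeeping genes, serve as the readout. Human HepaRG cultures receive test chemicals for 48 h at up to 100 uM in half-log steps, with 0.5% DMSO vehicle.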

[9] = read-out: Transforming Growth Factor (TGFA), TGFA (gene 7039); experiment: LTEA_HepaRG_TGFA: Life Technologies and Expression Analysis (LTEA) Assay for Transforming Growth Factor (TGFA) using HepaRG (AID 2283532); settings: mRNA level, 48 h; actives raise or lower the signal
In short: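 Differentiated HepaRG cells exposed 48 hours in serum-free induction medium, 0.5% DMSO vehicle, 8-point half-log series from 100 uM, in duplicate. TGFA mRNA by TaqMan qRT-PCR, normalised to ACTB, GAPDH, POLR2A; bidirectional fit versus DMSO.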

[10] = read-out: Transforming Growth Factor (TGFB1), TGFB1 (gene 7040); experiment: LTEA_HepaRG_TGFB1: Life Technologies and Expression Analysis (LTEA) Assay for Transforming Growth Factor (TGFB1) Transporter using HepaRG (AID 2283533); settings: mRNA level, 48 h; actives raise or lower the signal
In short: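 HepaRG, 48 h post-plating, switched to serum-free induction medium; chemicals 100 uM top, half-log, 8 pts, 0.5% DMSO, dup; 48 h exposure; RNA → Fluidigm TaqMan qRT-PCR; norm ACTB/GAPDH/POLR2A; bidirectional fit vs DMSO.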

TIMP1, TIMP1 (gene 7076) = experiment: LTEA_HepaRG_TIMP1: Life Technologies and Expression Analysis (LTEA) Assay for TIMP1 using HepaRG (AID 2283534); settings: mRNA level, 48 h; actives raise or lower the signal;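 further: TaqMan qRT-PCR signal normalized to ACTB GAPDH and POLR2A housekeeping genes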
In short: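 Readout is TIMP1 mRNA level measured by qRT-PCR and normalized to three housekeeping genes. Human HepaRG cells were treated for 48 h in duplicate at eight concentrations up to 100 uM (0.5% DMSO); gain or loss fitted against DMSO.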

[11] = read-out: Tumor necrosis factor receptor 1 (TNFRSF1A), TNFRSF1A (gene 7132); experiment: LTEA_HepaRG_TNFRSF1A: Life Technologies and Expression Analysis (LTEA) Assay for Tumor necrosis factor receptor 1 (TNFRSF1A) using HepaRG (AID 2283535); settings: mRNA level, 48 h; actives raise or lower the signal
In short: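 Read-out is TNFRSF1A transcript level by TaqMan qRT-PCR, normalized to three housekeeping genes, scored as gain or loss of signal versus 0.5% DMSO. Human HepaRG cells received test chemicals for 48 h at up to 100 uM (half-log series).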

[12] = read-out: Cellular tumor antigen p53 (Homo sapiens) (UniProt P04637); experiment: LTEA_HepaRG_TP53: Life Technologies and Expression Analysis (LTEA) Assay for Tumor Protein P53 (TP53) using HepaRG (AID 2283537); settings: mRNA level, 48 h; actives raise or lower the signal
In short: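 HepaRG, 48 h exposure, top 100 uM, half-log 8-point, 0.5% DMSO vehicle, duplicates. Read: TP53 mRNA by TaqMan qRT-PCR, normalised to ACTB/GAPDH/POLR2A; bidirectional fit vs DMSO.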

[13] = read-out: UDP glucuronosyltransferase (UGT1A1), UGT1A1 (gene 54658); experiment: LTEA_HepaRG_UGT1A1: Life Technologies and Expression Analysis (LTEA) Assay for UDP glucuronosyltransferase (UGT1A1) using HepaRG (AID 2283538); settings: mRNA level, 48 h; actives raise or lower the signal
In short: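 Human liver HepaRG cultures receive test chemical for 48 h, up to 100 uM in 0.5% DMSO, with phenobarbital induction controls. UGT1A1 mRNA is measured by qRT-PCR and normalized to ACTB, GAPDH and POLR2A.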

[14] = read-out: UDP glucuronosyltransferase (UGT1A6), UGT1A6 (gene 54578); experiment: LTEA_HepaRG_UGT1A6: Life Technologies and Expression Analysis (LTEA) Assay for UDP glucuronosyltransferase (UGT1A6) using HepaRG (AID 2283539); settings: mRNA level, 48 h; actives raise or lower the signal
In short: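 HepaRG, 48 h post-plating switch to serum-free induction medium; chemical 48 h, 100 uM top, half-log x8, duplicate, 0.5% DMSO. Phenobarbital 1mM induction control. UGT1A6 mRNA by TaqMan qRT-PCR; gain/loss fit vs DMSO.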

[15] = read-out: X-box binding protein 1 (XBP1), XBP1 (gene 7494); experiment: LTEA_HepaRG_XBP1: Life Technologies and Expression Analysis (LTEA) Assay for X-box binding protein 1 (XBP1) using HepaRG (AID 2283540); settings: mRNA level, 48 h; actives raise or lower the signal
In short: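 Transcript levels of XBP1, measured by qRT-PCR and normalised to three housekeeping genes, were fitted bidirectionally relative to 0.5% DMSO controls. Human HepaRG cells received eight-point half-log dilutions from 100 uM for 48 h.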

[16] = LTEA_HepaRG_LDH_cytotoxicity: Cytotoxicity Assessment in the Life Technologies and Expression Analysis (LTEA) Assay (AID 2283563; active means hit-call score of the fitted dose curve at least 0.9, where 1 is the maximum;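 further: LDH activity released into spent culture medium as a marker of cell death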)
In short: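 Cells were thawed and plated for 48 h. Medium was then replaced with serum-free induction medium. Chemicals (8 half-log points, maximum 100 uM, 0.5% DMSO) were added in duplicate for 48 h, after which spent medium was assayed for LDH.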

[17] = ATG_XTT_Cytotoxicity: Cytotoxicity Assessment in the Attagene TRANS-FACTORIAL HepG2 Assay (AID 2283584; active means hit-call score of the fitted dose curve at least 0.9, where 1 is the maximum)
In short: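 Cells: human HepG2, transiently transfected with MRTU reporter constructs. Exposure 24 h. Readout: XTT, cell number. Baseline/neg ctrl DMSO; loss-of-signal scored.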

[18] = TOX21_p53_BLA_p2_viability: Viability Assessment in the Tox21 HCT-116 p53 Agonism Beta-lactamase Assay, Phase 2 (AID 2283591; active means hit-call score of the fitted dose curve at least 0.9, where 1 is the maximum;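 further: compound exposure lasted 16 h at 37 °C; actives lower the ATP signal meaning cytotoxicity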)
In short: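 HCT116 p53-bla cells, 4000/well, dosed after 5 h plating (217-fold dilution of DMSO stocks) and incubated 16 h at 37C. Viability taken as cellular ATP by CellTiter-Glo luminescence after 30 min RT; signal loss marks cytotoxicity.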

[19] = read-out: Thyroid Hormone Responsive (THRSP), THRSP (gene 7069); experiment: LTEA_HepaRG_THRSP: Life Technologies and Expression Analysis (LTEA) Assay for Thyroid Hormone Responsive (THRSP) using HepaRG (AID 2283536); settings: mRNA level, 48 h; actives raise or lower the signal
In short: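 Differentiated HepaRG cells treated 48 h in serum-free induction medium with 8 half-log concentrations up to 100 uM (0.5% DMSO), duplicates. THRSP mRNA by TaqMan qRT-PCR normalised to ACTB, GAPDH, POLR2A; bidirectional fit versus DMSO.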

Measured: AC50

Cellular tumor antigen p53 (Homo sapiens), sequence (P04637 whole entry, looked up): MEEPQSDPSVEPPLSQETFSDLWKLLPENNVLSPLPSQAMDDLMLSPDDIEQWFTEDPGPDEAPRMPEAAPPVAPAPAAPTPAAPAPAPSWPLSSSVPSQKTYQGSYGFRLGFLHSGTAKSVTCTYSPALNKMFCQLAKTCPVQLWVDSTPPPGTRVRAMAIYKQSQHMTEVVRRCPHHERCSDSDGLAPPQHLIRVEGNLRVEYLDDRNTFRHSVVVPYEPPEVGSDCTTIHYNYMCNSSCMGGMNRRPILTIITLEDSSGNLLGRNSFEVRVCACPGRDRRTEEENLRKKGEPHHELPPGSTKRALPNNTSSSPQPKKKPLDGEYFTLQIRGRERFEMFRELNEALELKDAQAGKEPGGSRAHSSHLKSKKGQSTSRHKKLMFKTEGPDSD
Signal transducer and activator of transcription 3 (Homo sapiens), sequence (P40763 whole entry, looked up): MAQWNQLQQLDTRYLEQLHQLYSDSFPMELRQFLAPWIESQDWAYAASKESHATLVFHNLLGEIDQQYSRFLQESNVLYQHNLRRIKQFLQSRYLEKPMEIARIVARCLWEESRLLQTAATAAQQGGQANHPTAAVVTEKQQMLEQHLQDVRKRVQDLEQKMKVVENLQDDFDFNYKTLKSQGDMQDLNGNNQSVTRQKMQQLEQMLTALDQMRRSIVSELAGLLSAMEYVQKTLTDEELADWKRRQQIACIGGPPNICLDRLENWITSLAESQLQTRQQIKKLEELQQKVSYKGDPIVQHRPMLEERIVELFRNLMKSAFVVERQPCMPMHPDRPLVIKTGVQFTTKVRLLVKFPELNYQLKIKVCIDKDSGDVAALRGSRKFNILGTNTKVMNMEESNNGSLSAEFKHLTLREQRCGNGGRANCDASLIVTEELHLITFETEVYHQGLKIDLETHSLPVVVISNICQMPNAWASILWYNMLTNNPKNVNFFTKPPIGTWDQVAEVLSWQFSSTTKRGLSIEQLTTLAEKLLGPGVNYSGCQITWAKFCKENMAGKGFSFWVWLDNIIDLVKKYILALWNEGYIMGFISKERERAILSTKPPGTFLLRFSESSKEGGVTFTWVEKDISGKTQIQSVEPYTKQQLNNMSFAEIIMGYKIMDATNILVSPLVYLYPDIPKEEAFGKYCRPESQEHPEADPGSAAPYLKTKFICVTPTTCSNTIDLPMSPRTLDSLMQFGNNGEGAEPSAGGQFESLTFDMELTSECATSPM
Nuclear factor erythroid 2-related factor 2 (Homo sapiens), sequence (Q16236 whole entry, looked up): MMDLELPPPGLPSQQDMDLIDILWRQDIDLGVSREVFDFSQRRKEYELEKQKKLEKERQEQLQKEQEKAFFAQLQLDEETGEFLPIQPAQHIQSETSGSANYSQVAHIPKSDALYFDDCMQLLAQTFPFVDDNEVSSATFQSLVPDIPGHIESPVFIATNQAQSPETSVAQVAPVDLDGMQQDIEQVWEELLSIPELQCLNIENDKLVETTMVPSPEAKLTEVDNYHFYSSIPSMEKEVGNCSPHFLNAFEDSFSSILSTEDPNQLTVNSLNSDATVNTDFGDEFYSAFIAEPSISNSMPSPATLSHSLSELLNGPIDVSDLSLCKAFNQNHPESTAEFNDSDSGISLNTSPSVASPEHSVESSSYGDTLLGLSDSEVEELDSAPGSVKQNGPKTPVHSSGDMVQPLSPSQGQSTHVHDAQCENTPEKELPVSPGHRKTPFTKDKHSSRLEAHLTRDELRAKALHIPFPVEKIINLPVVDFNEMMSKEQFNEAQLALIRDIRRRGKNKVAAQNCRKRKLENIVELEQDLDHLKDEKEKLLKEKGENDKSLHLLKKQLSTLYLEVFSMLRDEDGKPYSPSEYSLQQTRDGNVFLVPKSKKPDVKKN

COC(=O)[C@H]1[C@H]2C[C@@H]3c4[nH]c5cc(OC)ccc5c4CCN3C[C@H]2C[C@@H](OC(=O)c2cc(OC)c(OC)c(OC)c2)[C@@H]1OC
active: [1] 52.8 µM | [4] 42.2 µM | [7] 59 µM | [8] 62.8 µM | [13] 66.1 µM | [14] 55.3 µM | [15] 42.2 µM | [16] 30.3 µM
not listed: [19]
inactive: all other assays above

CC(C)(O)c1ccc(CNC(=O)c2cccnc2Oc2ccc(F)cc2)cc1
active: [13] 4.71 µM
not listed: [16] | [17] | [18] | [19]
inactive: all other assays above

COc1ccc(OC(F)(F)F)cc1CN[C@H]1CCCN[C@H]1c1ccccc1
active: [1] 50 µM | [4] 14.7 µM | [6] 73.4 µM | [8] 81.2 µM | [11] 93.1 µM | [12] 77.7 µM | [13] 83.8 µM | [14] 89.9 µM | [16] 73.6 µM | [18] 69.3 µM
inactive: [2] | [3] | [5] | [9] | [10] | TIMP1, TIMP1 (gene 7076) | [19] | [15]

COC(=O)CCC(=O)OC
not listed: [16] | [18]
inactive: all other assays above
